# From the supplement of paper PMC12024424
# Structures can show the parent of a compound that is named as a salt.
# System: Staphylococcus aureus Sa2 (MRSA, cystic fibrosis isolate)
# Experiment: growth reduction vs untreated control (viable cell count); higher = stronger antibacterial activity; extreme values may be limits of the assay
# Details: 0.1 mM; 24 h
# Procedure: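 Single-dose screen of the MedChem Express Drug Repurposing Library (0.1 mM, 1% DMSO) against planktonic MRSA S. aureus Sa2 (CF isolate) in TSB in 96-well plates, 37 °C aerobic, 24 h. Assays were run in triplicate and repeated twice.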
row,Compound,growth reduction [%]
1,Cc1cc2c(C(C)C)c(O)c(O)c(C=O)c2c(O)c1-c1c(C)cc2c(C(C)C)c(O)c(O)c(C=O)c2c1O [Gossypol],100
2,COc1cccc2c1cc([N+](=O)[O-])c1c(C(=O)O)cc3c(c12)OCO3 [Aristolochic acid A],100
3,Cc1cc2c(C(C)C)c(O)c(O)c(C=O)c2c(O)c1-c1c(C)cc2c(C(C)C)c(O)c(O)c(C=O)c2c1O [(R)-(-)-Gossypol acetic acid],100
4,c1ccc2c(c1)Sc1ccccc1N2CC1CN2CCC1CC2 (stereo not drawn) [Mequitazine],96
5,CC[C@H](C)C1O[C@]2(C=C[C@@H]1C)C[C@@H]1C[C@@H](C/C=C(\C)[C@@H](O[C@H]3C[C@H](OC)[C@@H](O[C@H]4C[C@H](OC)[C@H](NC)[C@H](C)O4)[C@H](C)O3)[C@@H](C)/C=C/C=C3\CO[C@@H]4[C@H](O)C(C)=C[C@@H](C(=O)O1)[C@]34O)O2 (stereo partly drawn) [Emamectin (Benzoate)],100
6,Fc1ccc(C(OCCN2CCN(CCCc3ccccc3)CC2)c2ccc(F)cc2)cc1 [Vanoxerine (dihydrochloride)],99
7,C[S+]([O-])CCCCN=C=S (stereo not drawn) [Sulforaphane],100
8,O=C(CNC(=O)c1ccc(C2=NOC(c3cc(Cl)cc(C(F)(F)F)c3)(C(F)(F)F)C2)c2ccccc12)NCC(F)(F)F (stereo not drawn) [Afoxolaner],98
9,Cc1cc2c(C(C)C)c(O)c(O)c(C=O)c2c(O)c1-c1c(C)cc2c(C(C)C)c(O)c(O)c(C=O)c2c1O [Gossypol (acetic acid)],100
10,O=c1[nH]c2ccccc2n1C1CCN(CCCC(c2ccc(F)cc2)c2ccc(F)cc2)CC1 [Pimozide],98
11,O=C(O)c1nn(Cc2ccc(Cl)cc2Cl)c2ccccc12 [Lonidamine],90
12,CCNC1=Nc2ccc(Cl)cc2C(C)(c2ccccc2)O1 (stereo not drawn) [Etifoxine],100
13,O=c1c2ccccc2[se]n1-c1ccccc1 [Ebselen],100
